According to PubChem BioAssay:
A number with no mark means an inactive call. No rule for the calls is given here.

Molecular target: Pantothenate synthetase (Mycobacterium tuberculosis (strain ATCC 25618 / H37Rv)) (UniProt P9WIL5)
Assay: Coupled enzyme confirmation of inhibitors against recombinant Mtb PanC (AID 375);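 also: 0% = full reaction with vehicle and 100% = no enzyme background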
Conditions: coupled enzyme assay; at 10 µM, hits give high values

Chain of Pantothenate synthetase (Mycobacterium tuberculosis (strain ATCC 25618 / H37Rv)) (P9WIL5 whole entry, looked up): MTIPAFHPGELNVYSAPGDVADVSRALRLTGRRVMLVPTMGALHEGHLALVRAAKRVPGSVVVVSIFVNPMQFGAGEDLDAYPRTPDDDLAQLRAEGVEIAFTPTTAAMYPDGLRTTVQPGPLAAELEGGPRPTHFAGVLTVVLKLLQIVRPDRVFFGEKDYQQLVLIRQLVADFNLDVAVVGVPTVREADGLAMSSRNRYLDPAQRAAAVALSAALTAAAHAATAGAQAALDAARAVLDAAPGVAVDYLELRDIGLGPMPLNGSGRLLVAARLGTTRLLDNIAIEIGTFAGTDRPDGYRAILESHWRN

Row | SMILES | inhibition [%]
1 | Cc1ccccc1OCc1nnc2n1CC(C)S2 (configuration not stated) | 0
2 | COc1ccccc1NC(=O)C1(C)Cc2ccccc2C(=O)O1 (configuration not stated) | 0
3 | O=C(c1cn(-c2ccccc2)nc1-c1cccs1)N1CCN(c2ccccn2)CC1 | 2
4 | Cc1c(C(=O)O)oc2ccc(S(=O)(=O)NCCC3=CCCCC3)cc12 | 2
5 | O=C(c1ccc(COc2c(F)c(F)c(F)c(F)c2F)o1)N1CCOCC1 | 4
6 | CN(C)C(CN1C(=O)C2CC=CCC2C1=O)c1cn(C)c2ccccc12 (configuration not stated) | 0
7 | CCC(=O)Oc1ccc(C(CC)C(CC)c2ccc(OC(=O)CC)cc2)cc1 (configuration not stated) | 0
